Screening data from PubChem.
proKLK7 act: proKLK7 zymogen activators, primary screen, biochemical, fluorescence intensity; Kallikrein-7 (Homo sapiens), P49862; activation, % at 7 µM; AID 652039, 2013; purified proKLK7, EDANS-DABCYL substrate fluorescence; 100% is mature enzyme control, 0% vehicle; actives 0.9% (n = 370,000);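 active = activation above the mean of all tested compounds plus 3 SD, computed per campaign excluding outliers beyond control limits, cut at about 13% in these data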
ADAM17 inh: ADAM17 inhibitors, primary screen, biochemical, QFRET | inhibition, % at 6.95 µM | AID 720648, 2013 | Disintegrin and metalloproteinase domain-containing protein 17 (Homo sapiens), P78536 | recombinant ADAM17, EDANS/DABCYL FRET peptide cleavage | actives 0.83% (n = 370,000);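 active = inhibition above the mean of compounds lying between control limits plus 3 SD, set per campaign, cut at about 8.5% in these data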
GRIN3A LBD mod: binders of NR3A ligand-binding domain, primary screen, biophysical, differential scanning fluorimetry, uHTS; NR3A LBD differential scanning fluorimetry, Tm shift; 0% = protein alone, 100% = glycine-bound protein; Tm shift relative to glycine control, % at 25 µM; actives 2.5% (n = 340,000); AID 1259313, 2017;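 active = melting temperature shift of at least 10% of the positive control shift, at one fixed dose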
ADAM10 inh: human ADAM10 inhibitors, primary screen, biochemical, QFRET, HTS | inhibition, % at 7 µM | recombinant ADAM10, EDANS/DABCYL FRET peptide cleavage, 3 h | actives 0.62% (n = 370,000) | AID 720582, 2013 | Disintegrin and metalloproteinase domain-containing protein 10 (Homo sapiens), O14672;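 active = inhibition above a per-campaign cutoff equal to the mean of compounds falling between control-based bounds plus 3 SD, cut at about 20% in these data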
Target sequence (O14672 214-748 limits assumed): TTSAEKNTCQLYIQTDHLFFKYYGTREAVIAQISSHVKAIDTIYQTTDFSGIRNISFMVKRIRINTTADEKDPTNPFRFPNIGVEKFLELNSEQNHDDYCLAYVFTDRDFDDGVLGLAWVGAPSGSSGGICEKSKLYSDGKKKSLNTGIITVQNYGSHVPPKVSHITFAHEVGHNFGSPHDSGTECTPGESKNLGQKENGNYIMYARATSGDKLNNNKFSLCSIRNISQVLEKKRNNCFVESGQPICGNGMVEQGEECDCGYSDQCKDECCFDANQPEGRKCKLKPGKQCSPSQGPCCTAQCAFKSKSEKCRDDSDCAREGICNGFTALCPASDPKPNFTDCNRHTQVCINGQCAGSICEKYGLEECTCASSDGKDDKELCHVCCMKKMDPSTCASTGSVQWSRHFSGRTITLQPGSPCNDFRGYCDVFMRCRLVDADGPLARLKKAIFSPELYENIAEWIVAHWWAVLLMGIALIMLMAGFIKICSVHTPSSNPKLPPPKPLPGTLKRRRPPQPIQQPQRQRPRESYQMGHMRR
FAS TE block: FAS thioesterase domain inhibitors, primary screen, biochemical, fluorescence intensity, uHTS | AID 602261, 2012 | inhibition, % at 15 µM | actives 0.67% (n = 360,000) | recombinant FAS-TE, OMFH fluorogenic substrate, fluorescence endpoint | Fatty acid synthase (Homo sapiens), P49327;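 active = compounds whose normalised, plate-corrected inhibition of enzyme fluorescence in the single-dose primary screen is 50% or more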
FAS-TE conf: FAS thioesterase domain inhibitors, confirmation, biochemical, fluorescence intensity, single concentration | inhibition, % at 15 µM | actives 45% (n = 2,300) | shares compounds with FAS TE block | recombinant FAS-TE, OMFH fluorogenic substrate;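 active = compounds inhibiting the enzyme by at least 50% at 15 µM in any one of the replicates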
Large screens that a line does not name were inactive (follow-up assays come after a bar, where shown). A selection: hits, their analogues and other compounds. The true share with any hit is near 4.6%.

Cc1cccn2c(=O)c(/C=C(\C#N)S(=O)(=O)c3ccccc3)c(N3CCCCC3)nc12	FAS TE block 54 | FAS-TE conf inactive
O=c1[nH]c(C2CCCN(S(=O)(=O)c3cccc(Cl)c3)C2)nc2c1nnn2Cc1ccc2c(c1)OCCO2 (centres undefined)	FAS TE block 54 | FAS-TE conf inactive
Cc1ccc(NC(=O)C2CCN(S(=O)(=O)c3ccc(C(C)(C)C)cc3)CC2)cc1S(=O)(=O)N1CCOCC1	FAS TE block 88.9 | FAS-TE conf inactive
CCNc1ccc(S(=O)(=O)N(C)C)cc1NCC(=O)Nc1ccc(F)c(Cl)c1	FAS TE block 58 | FAS-TE conf 39
O=C(CCNc1ccc(Br)cc1)c1cccc([N+](=O)[O-])c1	FAS TE block 64 | FAS-TE conf 53
Cc1ccc(CNC(=O)c2ccc(N3CCC4(CC3)CC(c3ccccc3)=NO4)c(NC(=O)c3c(Cl)cccc3Cl)c2)cc1	FAS TE block 62.6 | FAS-TE conf inactive
CN(CC#CC1=CCCCC1)/C(N)=N/C(=O)OCc1ccccc1	none (no result: GRIN3A LBD mod, FAS TE block)
COc1cc(/C=C2/SC(=S)N(c3ccccc3)C2=O)ccc1Oc1nc(N2CCOCC2)nc(N2CCOCC2)n1	FAS TE block 62.9 | FAS-TE conf inactive
O=C(CN1CCN(c2ccccc2Cl)CC1)NC1CCCc2ccccc21 (centres undefined)	none
CC(=O)NC1CCCCN(Cc2cccc(F)c2)C1=O (centres undefined)	none (no result: GRIN3A LBD mod, FAS TE block)
Cc1ccc(N2C(=O)N3[C@H](c4ccc(Cl)cc4)[C@@H]4C(=O)N(C5CCCCC5)C(=O)[C@@H]4[C@]3(Cc3ccccc3)C2=O)cc1	FAS TE block 93 | FAS-TE conf inactive
O=C(C=Cc1ccc(OCc2ccccc2)cc1)c1c(F)cccc1F	none (no result: GRIN3A LBD mod, FAS TE block)
COc1cc(C2C3=C(CCCC3=O)Nc3[nH]n(-c4ccccc4)c(=O)c32)cc(OC)c1OC (centres undefined)	none
O=C(c1cccs1)N1CC[C@H]2[C@H](CCCN2Cc2cc(F)cc(F)c2)C1	none (no result: GRIN3A LBD mod, FAS TE block)
O=C(CSc1ccccn1)Nc1ccc(Cl)c([N+](=O)[O-])c1	none
Cc1ccc(C(=O)N/C(=C\c2cn(S(=O)(=O)N(C)C)c3ccccc23)C(=O)NCCN2CCOCC2)cc1	FAS TE block 60 | FAS-TE conf 67
CCn1c(SCC(=O)NN=Cc2cc(OC)ccc2OC)nnc1-c1ccc(OC)cc1	none (no result: GRIN3A LBD mod, FAS TE block)
CCCN1C(=O)c2ccccc2NC1c1ccc(Cl)c(Cl)c1 (centres undefined)	none
CCOC(=O)CCCNC(=O)O[C@@H]1CC[C@@]23CCCN2C(=O)CCC[C@H]3C1	none (no result: proKLK7 act, GRIN3A LBD mod, FAS TE block)
O=C(Cn1nnc(-c2ccccc2)n1)N/N=C/c1cc([N+](=O)[O-])ccc1O	none
CC(C)(C)NC(=O)C(c1ccc(-c2ccccc2)cc1)N(C[C@H]1CC[C@@H]([C@@H]2CC[C@H](CO)O2)O1)C(=O)c1cccc(Cl)c1 (some centres undefined)	none
O=C(O)c1ccc(Nc2nc(-c3cccnc3)cs2)cc1	none
Clc1ccc(-n2c(SCc3cccc4ccccc34)nnc2-c2cccnc2)cc1	none (no result: GRIN3A LBD mod, FAS TE block)
COc1ccc(C(=O)C(=O)N2CCN(S(=O)(=O)c3cccc4c(N(C)C)cccc34)CC2)cc1OC	none (no result: GRIN3A LBD mod, FAS TE block)
Cc1ccc(-c2nc(C3CCCN(S(=O)(=O)c4cccs4)C3)no2)cc1 (centres undefined)	none (no result: GRIN3A LBD mod, FAS TE block)
Cc1ccc(S(=O)(=O)Nc2cccc(-c3ccc(N4CCCCCC4)nn3)c2)cc1	FAS TE block 59.2 | FAS-TE conf 52.0
O=C(Nc1ccc(F)cc1)OCc1cn(Cc2cc(F)ccc2F)nn1	none (no result: GRIN3A LBD mod, FAS TE block)
Cc1ccc(Cn2cc(COC(=O)NCCc3c[nH]c4ccccc34)nn2)cc1	none (no result: GRIN3A LBD mod, FAS TE block)
O=C(NCc1ccco1)C12CN(Cc3ccccc3)CC1C(c1cccc([N+](=O)[O-])c1)=NO2 (centres undefined)	FAS TE block 54 | FAS-TE conf inactive
O=C(NC1CCCCN(Cc2cccc(Cl)c2)C1=O)c1ccc(Cl)cc1Cl (centres undefined)	none (no result: GRIN3A LBD mod, FAS TE block)
O=S1(=O)c2ccc(N3CCN(Cc4ccccc4F)CC3)cc2Oc2ccccc2CN1Cc1cn(Cc2ccccc2C(F)(F)F)nn1	none (no result: GRIN3A LBD mod, FAS TE block)
COc1cc(/C=N/NC(=S)NC2CC3CCC2C3)ccc1O (centres undefined)	none
COc1cc(/C=N/Nc2cccc3cccnc23)cc(OC)c1O	none
COc1ccccc1/C=C(\NC(=O)c1ccc(OC)c(OC)c1)C(=O)Nc1cc([N+](=O)[O-])ccc1C	FAS TE block 60 | FAS-TE conf 71
FC(F)Oc1ccc(NC(=S)NC2CCCCCCC2)cc1	none
CCc1ccc(NC(=O)COc2ccc(F)cc2C(=O)c2cnn(-c3ccccc3)c2)cc1	FAS TE block 52.9 | FAS-TE conf inactive
CC(=O)c1cccc(-c2ccnc3c2CC(C(=O)Nc2cccc(OC(F)(F)F)c2)O3)c1 (centres undefined)	FAS TE block 53.7 (no result: GRIN3A LBD mod) | FAS-TE conf 56.7
O=C(NNC(=O)c1ccc(NC(=O)C2CC2)cc1)c1ccc(F)cc1	none
COc1ccc(C(=O)N/C(=C\c2cn(S(=O)(=O)N(C)C)c3ccccc23)C(=O)NCCCn2ccnc2)cc1	FAS TE block 54 | FAS-TE conf inactive
C=CC[C@H](CC(=O)N(CCO)Cc1ccccc1)C(=O)N[C@H](COC(=O)[C@H](CC=C)CC(=O)OC(C)(C)C)Cc1c[nH]c2ccccc12	none
O=C1[C@H]2[C@@H](c3ccc(F)cc3)N3C(=O)N(c4cccc(F)c4)C(=O)[C@@]3(Cc3ccc(Cl)cc3)[C@H]2C(=O)N1C1CCCCC1	FAS TE block 71 | FAS-TE conf inactive
Cc1cccc(NC(=O)CN(C)S(=O)(=O)c2ccc3c(c2)n(C)c(=O)c(=O)n3C)c1C	GRIN3A LBD mod 13
CC(C)(C)NC(=O)/C(=C\C=C\c1ccccc1)NC(=O)c1ccc([N+](=O)[O-])cc1	GRIN3A LBD mod 15, FAS TE block 78 | FAS-TE conf 89
COc1ccc(Cl)cc1-c1cc(C(=O)NCc2ccc(C(F)(F)F)cc2)[nH]n1	FAS TE block 56 (no result: GRIN3A LBD mod) | FAS-TE conf 55
COc1ccc(-c2[nH]n(-c3ccc([N+](=O)[O-])cc3)c(=O)c2C=NCc2ccccc2)cc1	FAS TE block 54 | FAS-TE conf inactive
O=S1(=O)c2ccc(N3CC[C@H](O)C3)cc2OCCCN1C1CC1	none (no result: GRIN3A LBD mod, FAS TE block)
